The values below come from PubChem BioAssay (EPA / NIEHS).

Assay [1] can be described thus: BSK_4H_Eotaxin3: BioMAP Diversity Plus: 4H Assay for Eotaxin 3 Biomarker Activity (AID 2283000).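 As to outcome: CCL26 protein level quantified by ELISA in parallel with SRB cytotoxicity check.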 Conditions: primary human endothelial cells (HUVEC); actives raise or lower the signal. The method, boiled down: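 Readout is Eotaxin-3 (CCL26) level by ELISA in primary human umbilical vein endothelial cells harvested 24 h after chemical exposure; activity fitted in both directions against DMSO control.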

For assay [2], the target named is human Peroxisome Proliferator-activated Receptor alpha (PPARa), PPARA (gene 5465) (UniProt Q07869). Description: ATG_PPARa_TRANS: Attagene TRANS-FACTORIAL HepG2 Assay for human Peroxisome Proliferator-activated Receptor alpha (PPARa) (AID 2283001; active = hit-call score of the fitted dose curve at least 0.9, where 1 is the maximum). The method, boiled down:
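Reporter transcripts from GAL4-UAS units in transfected HepG2 were quantified 24 h after dosing. Detection used reverse transcription, PCR, fluorescent primer extension and capillary electrophoresis, with DMSO as baseline.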

Read-out in assay [3]: Intercellular Adhesion Molecule 1 (ICAM1), ICAM1 (gene 3383)
Description: BSK_3C_ICAM1: BioMAP Diversity Plus: 3C Assay for Intercellular Adhesion Molecule 1 (ICAM1) Biomarker Activity (AID 2283003). To be noted: primary human endothelial cells (HUVEC); actives raise or lower the signal. The method, boiled down:
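Primary human umbilical vein endothelial cells in the BioMAP 3C system were exposed to chemicals for 24 h, then ICAM-1 was quantified by ELISA. Activity was fitted bidirectionally against the DMSO negative control baseline.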

Assay [4] can be described thus: BSK_3C_Proliferation: Cell Proliferation Assessment in the BioMAP Diversity Plus: 3C Assay (AID 2283006).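 As to AC50: potency may reflect either rise or fall in cell number versus DMSO.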 Conditions: primary human endothelial cells (HUVEC). The method, boiled down: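 Human umbilical vein endothelial cells were grown sub-confluent and exposed to chemical for 48 h, then fixed with 10% TCA and stained with 0.1% sulforhodamine B; absorbance at 560 nm gave relative cell number, fitted bidirectionally against DMSO baseline.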

Assay [5] addresses Peroxisome proliferator-activated receptor gamma (Homo sapiens) (UniProt P37231). Description: ATG_PPARg_TRANS: Attagene TRANS-FACTORIAL HepG2 Assay for human Peroxisome Proliferator-activated Receptor-gamma (PPARg) (AID 2283007; active = hit-call score of the fitted dose curve at least 0.9, where 1 is the maximum). The method, boiled down: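 Twenty-four hours after chemical dosing of transiently transfected HepG2 cells, isolated RNA was converted to cDNA, reporter sequences amplified and 6-FAM-labelled, then HpaI-digested and analysed by capillary electrophoresis. Signal increase against DMSO was fitted.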

Assay [6] addresses human Retinoic Acid Receptor gamma (RARg), RARG (gene 5916) (UniProt P13631). Description: ATG_RARg_TRANS: Attagene TRANS-FACTORIAL HepG2 Assay for human Retinoic Acid Receptor gamma (RARg) (AID 2283009; active = hit-call score of the fitted dose curve at least 0.9, where 1 is the maximum). The method, boiled down:
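HepG2 cells transiently transfected with multiplexed reporter units expressing chimeric RARg-GAL4 and GAL4-UAS-driven reporters; 24 h compound exposure. Reporter mRNA quantified by RT-PCR with fluorescent labelling and capillary electrophoresis; gain-of-signal fitted relative to DMSO baseline.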

For assay [7], the target named is human RAR-related Orphan Receptor gamma (RORg), RORC (gene 6097) (UniProt P51449). Description: ATG_RORg_TRANS: Attagene TRANS-FACTORIAL HepG2 Assay for human RAR-related Orphan Receptor gamma (RORg) (AID 2283011; active = hit-call score of the fitted dose curve at least 0.9, where 1 is the maximum). The method, boiled down: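 Transient MRTU transfection of HepG2 (TRANS format, exogenous NR-Gal4 chimera). 24 h dosing. Total RNA → oligo(dT) RT → PCR → 6-FAM labelling → HpaI cut → CE. Gain vs DMSO.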

Read-out in assay [8]: E-selectin (Homo sapiens) (UniProt P16581)
Description: BSK_3C_Eselectin: BioMAP Diversity Plus: 3C Assay for Eselectin Biomarker Activity (AID 2283015).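 As to outcome: cell surface E-selectin protein quantified by ELISA 24 h after dosing.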 Conditions: primary human endothelial cells (HUVEC); actives raise or lower the signal. The method, boiled down: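 HUVEC, 3C stimulation; compound exposure 24 h; E-selectin by ELISA; gain- or loss-of-signal fitted bidirectionally vs DMSO baseline.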

Read-out in assay [9]: Interleukin-1 alpha (IL1a), IL1A (gene 3552)
Description: BSK_BE3C_IL1a: BioMAP Diversity Plus: BE3C Assay for Interleukin-1 alpha (IL1a) Biomarker Activity (AID 2283016). To be noted: primary human bronchial epithelial cells; actives raise or lower the signal. The method, boiled down: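 Human primary bronchial epithelial cells (BE3C system) were dosed with compound and IL-1a measured by ELISA 24 h later. Activity was fitted bidirectionally against DMSO baseline; cytotoxicity was tracked in parallel cultures by SRB total-protein staining.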

Read-out in assay [10]: Monocyte Chemoattractant Protein-1 (MCP1), CCL2 (gene 6347)
Description: BSK_3C_MCP1: BioMAP Diversity Plus: 3C Assay for Monocyte Chemoattractant Protein-1 (MCP1) Biomarker Activity (AID 2283017). To be noted: primary human endothelial cells (HUVEC); actives raise or lower the signal. The method, boiled down:
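HUVEC, 3C system; 24 h chemical exposure; MCP-1 by ELISA; bidirectional curve fit vs DMSO baseline.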

Read-out in assay [11]: Monocyte Chemoattractant Protein-1 (MCP1), CCL2 (gene 6347)
Description: BSK_4H_MCP1: BioMAP Diversity Plus: 4H Assay for Monocyte Chemoattractant Protein-1 (MCP1) Biomarker Activity (AID 2283018). To be noted: primary human endothelial cells (HUVEC); actives raise or lower the signal. The method, boiled down: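 Human umbilical vein endothelial cells (4H system) dosed with chemical; MCP-1 measured by ELISA 24 h after dosing. Bidirectional curve fitting against DMSO negative control as baseline; parallel SRB total-protein staining tracks overt cytotoxicity.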

In assay [12] the target is human Peroxisome Proliferator-activated Receptor delta (PPARd), PPARD (gene 5467) (UniProt Q03181). Description: ATG_PPARd_TRANS: Attagene TRANS-FACTORIAL HepG2 Assay for human Peroxisome Proliferator-activated Receptor delta (PPARd) (AID 2283002; active = hit-call score of the fitted dose curve at least 0.9, where 1 is the maximum). The method, boiled down: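 Read-out is induced reporter mRNA, quantified by RT-PCR with fluorescent labelling and capillary electrophoresis after 24 h dosing. Cells are HepG2 transiently carrying multiple GAL4-UAS reporter units driven by exogenous NR-GAL4 chimeras; DMSO serves as baseline.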

The target in assay [13] is Nuclear receptor subfamily 1 group I member 2 (Homo sapiens) (UniProt O75469). Description: ATG_PXR_TRANS: Attagene TRANS-FACTORIAL HepG2 Assay for human Pregnane X Receptor (PXR) (AID 2283008; active = hit-call score of the fitted dose curve at least 0.9, where 1 is the maximum). The method, boiled down: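 Fluorescence intensity of FAM-labelled, HpaI-digested reporter amplicons, separated by capillary electrophoresis, quantifies induction. HepG2 cells with PXR-Gal4 trans-reporter system were exposed 24 h; DMSO defines baseline.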

The target in assay [14] is Retinoic acid receptor RXR-alpha (Homo sapiens) (UniProt P19793). Description: ATG_RXRa_TRANS: Attagene TRANS-FACTORIAL HepG2 Assay for human Retinoid X Receptor alpha (RXRa) (AID 2283012; active = hit-call score of the fitted dose curve at least 0.9, where 1 is the maximum). The method, boiled down: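 HepG2 cells transiently transfected with multiplexed GAL4-UAS reporter units and chimeric NR-GAL4 fusions, dosed 24 h. Reporter mRNA measured by RT-PCR, FAM labelling, HpaI digestion and capillary electrophoresis; gain-of-signal fitted relative to DMSO baseline.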

Assay [15] concerns the target human Retinoid X Receptor beta (RXRb), RXRB (gene 6257) (UniProt P28702). Description: ATG_RXRb_TRANS: Attagene TRANS-FACTORIAL HepG2 Assay for human Retinoid X Receptor beta (RXRb) (AID 2283013; active = hit-call score of the fitted dose curve at least 0.9, where 1 is the maximum). The method, boiled down: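 HepG2 cells transiently transfected with multiplexed reporter units driven by GAL4-UAS and exogenous chimeric NR-Gal4 proteins; treated 24 h. Reporter mRNA measured by RT-PCR, 6-FAM labelling and capillary electrophoresis; gain-of-signal fitted versus DMSO baseline.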

The target of assay [16] is human Thyroid Receptor alpha (THRa1), THRA (gene 7067) (UniProt P10827). Description: ATG_THRa1_TRANS: Attagene TRANS-FACTORIAL HepG2 Assay for human Thyroid Receptor alpha (THRa1) (AID 2283014; active = hit-call score of the fitted dose curve at least 0.9, where 1 is the maximum). The method, boiled down: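 Transient HepG2 transfection, NR-Gal4 chimera driving GAL4-UAS reporters; 24 h compound exposure; total RNA, oligo(dT) RT, PCR, fluorescent primer extension, capillary electrophoresis. Upward direction vs DMSO control.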

Read-out in assay [17]: Human Leukocyte Antigen - DR isotype (HLADR), HLA-DRA (gene 3122)
Description: BSK_3C_HLADR: BioMAP Diversity Plus: 3C Assay for Human Leukocyte Antigen - DR isotype (HLADR) Biomarker Activity (AID 2283019).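 As to outcome: ELISA of cell-surface HLA-DR on HUVEC 24 h after dosing.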 To be noted: primary human endothelial cells (HUVEC); actives raise or lower the signal. The method, boiled down:
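HUVEC, 3C stimulation, 24 h post-dose; HLA-DR by ELISA; bidirectional curve fit vs DMSO baseline; gain or loss of signal scored.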

Read-out in assay [18]: Interleukin-8 (IL8), CXCL8 (gene 3576)
Description: BSK_3C_IL8: BioMAP Diversity Plus: 3C Assay for Interleukin-8 (IL8) Biomarker Activity (AID 2283020). To be noted: primary human endothelial cells (HUVEC); actives raise or lower the signal. The method, boiled down:
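Primary human umbilical vein endothelial cells (3C system) were exposed to test chemical for 24 h, then IL-8 was quantified by ELISA. Responses were fitted bidirectionally against DMSO vehicle as baseline.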

Assay [19] deals with human Retinoic Acid Receptor beta (RARb), RARB (gene 5915) (UniProt P10826). Description: ATG_RARb_TRANS: Attagene TRANS-FACTORIAL HepG2 Assay for human Retinoic Acid Receptor beta (AID 2283004; active = hit-call score of the fitted dose curve at least 0.9, where 1 is the maximum). The method, boiled down:
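Readout is reporter mRNA induction: RNA reverse-transcribed, PCR-amplified, FAM-labelled, HpaI-cut and resolved by capillary electrophoresis. Transiently transfected HepG2 cells carrying exogenous NR–Gal4 chimeras were dosed for 24 h; activity fitted upward relative to DMSO.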

The target of assay [20] is Retinoic acid receptor alpha (Homo sapiens) (UniProt P10276). Description: ATG_RARa_TRANS: Attagene TRANS-FACTORIAL HepG2 Assay for human Retinoic Acid Receptor alpha (RARa) (AID 2283005; active = hit-call score of the fitted dose curve at least 0.9, where 1 is the maximum). The method, boiled down: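 Reporter transcripts, measured by RT-PCR with fluorescent labeling and capillary electrophoresis after 24 h dosing, reflect activity of an exogenous human RARa–GAL4 fusion in transiently transfected HepG2. Fitted for increase relative to DMSO.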

Records with an inconclusive call do not appear. The source made the active and inactive calls. The calls were made as follows, unless noted: active = hit-call score of the fitted dose curve at least 0.9, where 1 is the maximum; inactive = score below 0.9.

human Retinoid X Receptor beta (RXRb), RXRB (gene 6257), sequence (P28702 whole entry, looked up, the tested form may be a part): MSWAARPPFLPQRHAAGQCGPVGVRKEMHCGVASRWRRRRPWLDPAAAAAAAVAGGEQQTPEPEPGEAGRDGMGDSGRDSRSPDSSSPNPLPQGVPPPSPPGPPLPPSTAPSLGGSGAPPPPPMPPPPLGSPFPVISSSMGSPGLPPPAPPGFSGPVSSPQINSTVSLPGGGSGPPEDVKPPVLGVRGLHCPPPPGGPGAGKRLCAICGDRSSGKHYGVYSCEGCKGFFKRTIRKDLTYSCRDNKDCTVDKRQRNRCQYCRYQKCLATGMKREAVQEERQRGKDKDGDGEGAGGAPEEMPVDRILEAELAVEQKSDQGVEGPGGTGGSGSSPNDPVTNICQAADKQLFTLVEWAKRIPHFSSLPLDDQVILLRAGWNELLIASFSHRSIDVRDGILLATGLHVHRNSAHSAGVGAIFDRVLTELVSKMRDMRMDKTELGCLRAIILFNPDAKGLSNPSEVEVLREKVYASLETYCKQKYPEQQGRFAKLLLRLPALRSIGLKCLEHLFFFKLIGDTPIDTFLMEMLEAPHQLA
Nuclear receptor subfamily 1 group I member 2 (Homo sapiens), sequence (O75469 whole entry, looked up, the tested form may be a part): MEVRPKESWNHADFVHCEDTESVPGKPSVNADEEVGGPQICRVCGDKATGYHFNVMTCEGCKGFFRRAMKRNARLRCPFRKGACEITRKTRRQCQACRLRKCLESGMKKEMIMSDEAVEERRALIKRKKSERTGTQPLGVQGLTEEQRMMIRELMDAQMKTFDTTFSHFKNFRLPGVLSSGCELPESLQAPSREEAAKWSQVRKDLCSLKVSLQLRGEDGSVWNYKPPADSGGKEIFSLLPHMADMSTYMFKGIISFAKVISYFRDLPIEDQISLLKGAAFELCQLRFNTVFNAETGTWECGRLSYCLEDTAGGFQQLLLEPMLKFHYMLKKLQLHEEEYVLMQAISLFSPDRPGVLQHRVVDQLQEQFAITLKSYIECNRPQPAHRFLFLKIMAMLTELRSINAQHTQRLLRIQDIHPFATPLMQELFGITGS
human RAR-related Orphan Receptor gamma (RORg), RORC (gene 6097), sequence (P51449 whole entry, looked up, the tested form may be a part): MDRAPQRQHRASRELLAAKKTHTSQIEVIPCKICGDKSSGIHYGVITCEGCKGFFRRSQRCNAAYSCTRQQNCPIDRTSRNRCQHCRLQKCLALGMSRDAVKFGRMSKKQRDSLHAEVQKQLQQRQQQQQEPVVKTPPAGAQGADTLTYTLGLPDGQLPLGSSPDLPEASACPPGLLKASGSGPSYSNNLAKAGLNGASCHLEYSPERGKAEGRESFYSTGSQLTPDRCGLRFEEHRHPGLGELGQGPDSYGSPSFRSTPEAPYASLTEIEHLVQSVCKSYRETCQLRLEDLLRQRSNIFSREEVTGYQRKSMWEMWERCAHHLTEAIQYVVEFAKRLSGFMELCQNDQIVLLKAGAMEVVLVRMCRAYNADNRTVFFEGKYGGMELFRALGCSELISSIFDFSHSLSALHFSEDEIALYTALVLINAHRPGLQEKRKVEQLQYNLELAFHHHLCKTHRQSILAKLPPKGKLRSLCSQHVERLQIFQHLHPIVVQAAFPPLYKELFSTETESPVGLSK
human Retinoic Acid Receptor beta (RARb), RARB (gene 5915), sequence (P10826 whole entry, looked up, the tested form may be a part): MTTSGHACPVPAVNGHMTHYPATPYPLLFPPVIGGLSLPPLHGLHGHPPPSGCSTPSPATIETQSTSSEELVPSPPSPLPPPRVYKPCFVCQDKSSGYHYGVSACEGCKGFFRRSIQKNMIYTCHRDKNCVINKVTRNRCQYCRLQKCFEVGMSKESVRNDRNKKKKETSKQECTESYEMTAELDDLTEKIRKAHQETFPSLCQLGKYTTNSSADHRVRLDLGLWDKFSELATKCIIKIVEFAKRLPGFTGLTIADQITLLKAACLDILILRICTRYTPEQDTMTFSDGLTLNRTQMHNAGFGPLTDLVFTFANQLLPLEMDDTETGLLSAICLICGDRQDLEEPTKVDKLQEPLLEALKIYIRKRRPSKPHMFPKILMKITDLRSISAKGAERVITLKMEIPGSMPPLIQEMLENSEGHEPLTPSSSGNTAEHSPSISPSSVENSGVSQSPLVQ
human Retinoic Acid Receptor gamma (RARg), RARG (gene 5916), sequence (P13631 whole entry, looked up, the tested form may be a part): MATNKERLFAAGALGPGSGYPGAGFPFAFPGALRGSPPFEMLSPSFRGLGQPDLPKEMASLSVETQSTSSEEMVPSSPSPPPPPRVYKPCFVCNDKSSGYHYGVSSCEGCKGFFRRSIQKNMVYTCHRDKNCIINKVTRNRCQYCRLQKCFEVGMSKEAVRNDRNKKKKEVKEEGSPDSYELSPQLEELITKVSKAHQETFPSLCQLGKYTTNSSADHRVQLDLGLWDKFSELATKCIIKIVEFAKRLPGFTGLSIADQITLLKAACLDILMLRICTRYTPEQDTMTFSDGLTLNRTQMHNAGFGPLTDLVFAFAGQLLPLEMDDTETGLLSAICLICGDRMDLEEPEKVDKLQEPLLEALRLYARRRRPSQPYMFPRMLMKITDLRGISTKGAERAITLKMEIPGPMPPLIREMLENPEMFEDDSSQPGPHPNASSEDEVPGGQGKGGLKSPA
Retinoic acid receptor RXR-alpha (Homo sapiens), sequence (P19793 whole entry, looked up, the tested form may be a part): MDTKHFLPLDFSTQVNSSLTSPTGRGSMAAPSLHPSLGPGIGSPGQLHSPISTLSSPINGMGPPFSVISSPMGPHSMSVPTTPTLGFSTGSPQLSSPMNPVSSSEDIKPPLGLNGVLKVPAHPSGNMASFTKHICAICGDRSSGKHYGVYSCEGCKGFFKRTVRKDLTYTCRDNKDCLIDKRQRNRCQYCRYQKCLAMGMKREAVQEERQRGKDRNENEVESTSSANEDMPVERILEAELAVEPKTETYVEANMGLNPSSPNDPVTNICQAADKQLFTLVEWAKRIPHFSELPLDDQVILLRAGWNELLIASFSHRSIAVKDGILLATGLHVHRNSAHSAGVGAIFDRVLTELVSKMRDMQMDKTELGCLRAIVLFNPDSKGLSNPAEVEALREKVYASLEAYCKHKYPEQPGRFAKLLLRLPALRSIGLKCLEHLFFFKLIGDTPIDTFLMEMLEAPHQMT
human Peroxisome Proliferator-activated Receptor alpha (PPARa), PPARA (gene 5465), sequence (Q07869 whole entry, looked up, the tested form may be a part): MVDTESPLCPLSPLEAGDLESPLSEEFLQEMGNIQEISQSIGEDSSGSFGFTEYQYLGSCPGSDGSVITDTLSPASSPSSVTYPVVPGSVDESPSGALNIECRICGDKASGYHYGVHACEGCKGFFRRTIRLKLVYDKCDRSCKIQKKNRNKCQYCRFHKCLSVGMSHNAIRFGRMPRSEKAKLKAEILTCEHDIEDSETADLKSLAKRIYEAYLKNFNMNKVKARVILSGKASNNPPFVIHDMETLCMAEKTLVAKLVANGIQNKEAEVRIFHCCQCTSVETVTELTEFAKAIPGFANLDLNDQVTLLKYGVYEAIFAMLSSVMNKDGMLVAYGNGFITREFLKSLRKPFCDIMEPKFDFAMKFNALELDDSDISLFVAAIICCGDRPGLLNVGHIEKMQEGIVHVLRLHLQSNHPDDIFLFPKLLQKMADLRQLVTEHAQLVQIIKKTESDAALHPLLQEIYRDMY
E-selectin (Homo sapiens), sequence (P16581 whole entry, looked up): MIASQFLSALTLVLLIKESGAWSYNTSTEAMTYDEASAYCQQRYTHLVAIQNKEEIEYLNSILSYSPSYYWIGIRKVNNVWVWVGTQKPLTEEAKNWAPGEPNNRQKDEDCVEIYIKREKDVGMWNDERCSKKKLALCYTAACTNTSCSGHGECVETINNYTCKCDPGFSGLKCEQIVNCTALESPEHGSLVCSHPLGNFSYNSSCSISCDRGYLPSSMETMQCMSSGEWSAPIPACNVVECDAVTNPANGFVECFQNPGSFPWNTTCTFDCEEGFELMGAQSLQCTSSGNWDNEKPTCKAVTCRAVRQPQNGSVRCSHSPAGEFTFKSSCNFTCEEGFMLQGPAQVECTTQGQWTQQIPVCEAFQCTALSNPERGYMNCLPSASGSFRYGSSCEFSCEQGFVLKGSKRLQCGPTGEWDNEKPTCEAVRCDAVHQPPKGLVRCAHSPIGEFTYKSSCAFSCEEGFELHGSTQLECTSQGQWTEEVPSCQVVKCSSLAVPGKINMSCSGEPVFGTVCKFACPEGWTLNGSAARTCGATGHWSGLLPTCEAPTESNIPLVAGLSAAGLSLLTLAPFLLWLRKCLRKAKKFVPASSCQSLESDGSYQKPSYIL
Peroxisome proliferator-activated receptor gamma (Homo sapiens), sequence (P37231 whole entry, looked up): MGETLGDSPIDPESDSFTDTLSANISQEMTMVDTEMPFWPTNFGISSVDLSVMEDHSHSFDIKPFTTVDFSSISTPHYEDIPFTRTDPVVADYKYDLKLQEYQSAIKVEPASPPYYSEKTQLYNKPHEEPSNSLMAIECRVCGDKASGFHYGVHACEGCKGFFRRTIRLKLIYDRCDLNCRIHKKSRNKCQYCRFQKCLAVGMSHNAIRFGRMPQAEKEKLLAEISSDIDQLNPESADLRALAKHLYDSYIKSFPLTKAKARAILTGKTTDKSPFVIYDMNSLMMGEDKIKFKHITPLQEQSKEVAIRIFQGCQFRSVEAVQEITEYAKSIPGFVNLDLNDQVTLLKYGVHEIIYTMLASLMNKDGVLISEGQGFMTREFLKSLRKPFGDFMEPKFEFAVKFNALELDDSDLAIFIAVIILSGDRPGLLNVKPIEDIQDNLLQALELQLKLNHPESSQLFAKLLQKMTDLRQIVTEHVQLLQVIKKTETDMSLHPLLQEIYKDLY
human Peroxisome Proliferator-activated Receptor delta (PPARd), PPARD (gene 5467), sequence (Q03181 whole entry, looked up, the tested form may be a part): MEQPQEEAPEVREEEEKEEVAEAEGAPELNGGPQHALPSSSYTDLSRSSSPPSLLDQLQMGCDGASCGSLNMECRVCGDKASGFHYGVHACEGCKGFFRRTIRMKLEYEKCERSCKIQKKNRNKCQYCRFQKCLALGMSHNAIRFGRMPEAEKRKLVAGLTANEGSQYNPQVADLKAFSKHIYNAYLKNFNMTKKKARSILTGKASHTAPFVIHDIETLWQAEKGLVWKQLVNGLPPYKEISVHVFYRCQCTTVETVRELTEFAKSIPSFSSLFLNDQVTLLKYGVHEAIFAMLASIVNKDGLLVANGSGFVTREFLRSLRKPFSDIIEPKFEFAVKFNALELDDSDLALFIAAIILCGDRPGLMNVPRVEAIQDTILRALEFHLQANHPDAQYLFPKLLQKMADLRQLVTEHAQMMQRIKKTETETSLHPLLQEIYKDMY

The term AC50 denotes the midpoint of the concentration-response curve, whichever way the signal moves. For the compound `CCCCCCCCCCCCCCCCCC(=O)O`, the result in [1], in assay [2], in [3], in assay [5], in [6] and in assay [7] was inactive. For the same compound, the outcome in assay [8], in [9], in assay [10] and in [11] was inactive. For the same compound, the AC50 in assay [4] is 3.97 µM (active).

For the compound `CNCc1cc(F)ccc1Oc1ccc(Cl)c(Cl)c1`, the result in [1], in assay [12], in assay [3], in assay [5], in assay [13] and in assay [6] was inactive. In addition, the result in assay [7], in [14], in assay [15], in assay [16] and in assay [9] was inactive. In addition, the AC50 in assay [4] was 23.9 µM (active); in assay [8] it was 4.88 µM (active); in [10], 20 µM (active); in assay [17], 32.4 µM (active); in assay [18] it was 20 µM (active).

On to `Oc1ccc2ccccc2c1N=Nc1ccccc1`, for which the AC50 in assay [1] is 1.7 µM (active); in assay [5], 3.87 µM (active); in assay [15], 6.33 µM (active). Besides, the outcome in [2], in [3], in assay [19], in assay [20], in [4] and in assay [13] was inactive. Also, the compound was called inactive in [6], in assay [16], in assay [8], in [9], in assay [10] and in assay [18].

For `CCCCCCOCCO`, the result in assay [1], in assay [2], in assay [12], in assay [3], in assay [4] and in assay [5] was inactive. Further, the outcome in assay [13], in assay [14], in assay [15], in assay [16], in [8] and in assay [9] was inactive. The outcome in assay [10], in assay [11], in [17] and in assay [18] was inactive.

Turning to `Cc1ccc2ncccc2c1`, the result in assay [1], in assay [2], in [3], in [19], in assay [4] and in [5] was inactive. In addition, the compound was classed as inactive in [7], in assay [15], in assay [8], in assay [9], in [10] and in assay [17].

On to `Cc1ccc(C)c(C)c1`, for which the result in assay [1], in [2], in [12], in [3], in [19] and in [4] was inactive. Further, the outcome in assay [13], in [6], in assay [14], in assay [8], in assay [9] and in assay [10] was inactive. The result in assay [11] and in [17] was inactive.

Regarding `CCCCN(CCCC)CCCC`, the outcome in [1], in assay [2], in assay [12], in [3], in assay [4] and in assay [13] was inactive. The compound was called inactive in [7], in [15], in assay [8], in [9], in [10] and in [11]. Moreover, the result in [17] was inactive.

Regarding `CCCCC(CC)COC(=O)CC(C(=O)OCC(CC)CCCC)S(=O)(=O)O` (centres undefined), the AC50 in assay [1] is 36.5 µM (active); in assay [3], 31.5 µM (active); in assay [4], 30.6 µM (active); in assay [5], 7.56 µM (active); in assay [13] it was 0.678 µM (active); in [8] it was 38.1 µM (active). Further, the AC50 in assay [9] was 11.6 µM (active); in assay [10], 31.4 µM (active); in [17], 37.9 µM (active). Further, the compound was classed as inactive in [2], in [12], in assay [19], in assay [20], in assay [6] and in [7]. The compound was called inactive in [14] and in assay [15].
